Activity calls are given as the source filed them. The calls were made as follows: active = hit-call score of the fitted dose curve at least 0.9, where 1 is the maximum; inactive = score below 0.9.
read-out: sulfotransferase 2A1 (SULT2A1), SULT2A1 (gene 6822); experiment: LTEA_HepaRG_SULT2A1: Life Technologies and Expression Analysis (LTEA) Assay for sulfotransferase 2A1 (SULT2A1) using HepaRG (AID 2283531); settings: mRNA level, 48 h; actives raise or lower the signal
Protocol: LTEA_HepaRG is a cell based, multiplexed-readout assay that uses HepaRG, a human liver cell line, with measurements taken at 48 hours after chemical dosing on a 96-well plate.LTEA_HepaRG_SULT2A1 is one of 102 assay component(s) measured in the LTEA HepaRG cell culture assay. It is a marker of NR mediated transport.Data from the assay component LTEA_HepaRG_SULT2A1 was analyzed into 1 endpoint. This assay endpoint, LTEA_HepaRG_SULT2A1, was analyzed with bidirectional fitting relative to DMSO as the negative control and baseline of activity. Using a type of inducible reporter, measures of mRNA induction for gain or loss-of-signal activity can be used to understand regulation of transcription factor activity. To generalize the intended target to other relatable targets, this assay endpoint is annotated to the transferase intended target family, where the subfamily is sulfotransferase.
A total of 1060 chemcials from the ToxCast library were tested in eight-point concentration-response experiments. Cell culture and cytotoxicity assays were conducted at Thermo Fisher Scientific's Custom Services facility (Madison, WI). A single lot of human HepaRG cells (Thermo Fisher Scientific, Frederick, MD) was used for the cell culture experiments. 96-well format collagen type I coated plates of human HepaRG cells were prepared using established methods. Briefly, cryopreserved HepaRG cells were thawed, plated at a density of approximately 100,000 cells/well in HepaRG Thaw, Plate, and General Purpose media (HPRG770, Thermo Fisher Scientific), and incubated for 48 hours. 0.5% DMSO was selected as vehicle control to balance the requisite need of DMSO in HepaRG cultures to maintain differentiation (for example, baseline metabolism, proportions of hepatocytes vs. cholangiocytes), while enabling further hepatic receptor pathway activation (for example, PXR and CAR) in response to chemical exposure. 48 hours after plating, the culture medium was replaced with HepaRG Serum-Free Incudtion Media. Cells were exposed to each test chemical in duplicate and maintained in CO2 incubators for another 48 hours. Chemical plates were thawed to room temperature and 200x concentrations of treatment groups were prepared. 8-point conentration-reponse curves were made with the highest exposure at 100 uM, followed by half-log dilutions, all in 0.5% DMSO. Each test plate contained variouse controls, induction positive controls (1mM phenobarbital), cytotoxicity positive controls ([…] aflatoxin B1), vehicle controls (0.5% DMSO), and total lysis controls (0.5% DMSO). Cell morphology images were taken using an Essen IncuCyte FLR automated microscope, with six 96-well plates imaged in about 24 minutes. Images were captured and exported and JPEG files. Spent culture media was transfered to black-well plates for the LDH assay, and remaining media was sorted at -80 C for later use. Cells were treated with RLT buffer and frozen until shipped for gene expression analysis. Total RNA was isolated from the cell suspension in 75 uL of Buffer RLT (Qiagen, Germantown, MD 20874) by Quintiles/Expression Analysis (Durham, NC) using a custom isolation procedure. Total RNA from each plate well was transferred to a preamplification plate. Fluidigm's 96.96 Dynamic ArrayTM (Fluidigm, Amsterdam, the Netherlands) technology was used for gene expression analyses by quantitative reverse transcription polymerase chain reaction (qRT-PCR, performed by Quintiles/Expression Analysis, Durham, NC)89. Standard TaqManTM Assays (Applied Biosystems/ThermoFisher Scientific, Foster City, CA) were used to assess the expression of 93 genes selected based on their selectivity and sensitivity to important hepatic receptors known to be modulated by environmental chemicals; importance in human hepatocyte functionality; and hepatotoxicity. […]

| SMILES | outcome | AC50 |
| --- | --- | --- |
| O=C1CCCCCN1 | inactive |  |
| O=C(NS(=O)(=O)/C=C/c1ccccc1)c1ccc(F)cc1Cl | inactive |  |
| CCOCCO | inactive |  |
| CCCC(=O)OCC | inactive |  |
| CC(C)CC(C)(O)C#CC(C)(O)CC(C)C (stereo not given) | inactive |  |
| CCN(C(=O)c1cc(C)cc(OC[C@H](C)Nc2ccncc2)c1)C(C)C | inactive |  |
| Oc1ccc2c(c1)-c1ccccc1C2 | inactive |  |
| CC(C)=CCCC(C)CCO (stereo not given) | inactive |  |
| CC(C)CCCCCCCOC(=O)CCCCC(=O)OCCCCCCCC(C)C | inactive |  |
| COc1ccc(/C=C/S(=O)(=O)NC(=O)c2ccc(C)cc2Cl)cc1 | inactive |  |
| CCOCCOCCOCCO | inactive |  |
| O=C1OC(=O)C2C3C=CC(C3)C12 (stereo not given) | inactive |  |
| Nc1cccc(N)c1 | inactive |  |
| CCCCCCCCCCCCCCCO | inactive |  |
| CC[C@H](C)C(=O)O[C@H]1C[C@@H](C)C=C2C=C[C@H](C)[C@H](CC[C@@H]3C[C@@H](O)CC(=O)O3)[C@H]21 | inactive |  |
| CN(C)c1ccc(N=NS(=O)(=O)O)cc1 | inactive |  |
| NC(=O)NO | inactive |  |
| Cn1c(=O)cc(Oc2ccc(F)cc2F)c2cnc(NCC(C)(C)O)nc21 | inactive |  |
| COC(=O)c1ccccc1O | inactive |  |
| Cc1c(-c2cccnc2)c2ccccc2n1CCCCC(=O)O | inactive |  |

| SMILES | outcome | AC50 |
| --- | --- | --- |
| CC(=O)c1ccc2c(c1)[C@H](NC(=O)c1ccc(F)cc1)[C@@H](O)C(C)(C)O2 | inactive |  |
| C1=CCCC=CCCC=CCC1 | inactive |  |
| CC(C)=CCC/C(C)=C\CO | inactive |  |
| O=c1n(CC2CO2)c(=O)n(CC2CO2)c(=O)n1CC1CO1 (stereo not given) | inactive |  |
| Fc1ccccc1[C@@H](F)COC1CCC(Nc2ncnc3[nH]ncc23)CC1 (stereo not given in full) |  | 65.7 µM (active) |
| CCC(C)(C)C(=O)O[C@H]1C[C@@H](C)C=C2C=C[C@H](C)[C@H](CC[C@@H]3C[C@@H](O)CC(=O)O3)[C@H]21 | inactive |  |
| On1ccccc1=S | inactive |  |
| O=C(O)c1cccc(Oc2ccccc2)c1 | inactive |  |
| CC(C)=CCC/C(C)=C/CO | inactive |  |
| COC(=O)CC(=O)OC | inactive |  |
| CCNc1ccccc1 | inactive |  |
| CC(C)CCO | inactive |  |
| CC1(C)C(=O)N(Br)C(=O)N1Br | inactive |  |
| O=C1CCC(N2C(=O)c3ccccc3C2=O)C(=O)N1 (stereo not given) | inactive |  |
| O=C(O)CC(O)C(=O)O (stereo not given) | inactive |  |
| Cc1ccc(O)cc1 | inactive |  |
| COCCOCCOCCOC | inactive |  |
| O=C(O)c1cc(N=Nc2ccc(S(=O)(=O)Nc3ccccn3)cc2)ccc1O | inactive |  |
| COc1cccc(-c2ccc(/C=C\CN3CCCCCC3)cc2Cl)c1 |  | 83.2 µM (active) |
| O=C(O)c1cccc(N(Cc2cccnc2)c2ccc(OC(F)F)c(OC(F)F)c2)c1 | inactive |  |

— PubChem BioAssay (EPA / NIEHS)
